Activity calls are given as the source filed them. The rule behind the calls is not given here.
What follows are compounds tested against L-lactate dehydrogenase (Plasmodium falciparum (isolate CDC / Honduras)) (UniProt Q27743) (assay: PfLDH activity inhibition – cell lysate, 3D7 strain, counter-screen for P. falciparum growth inhibition project (AID 2304;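 note: 0% = vehicle and 100% = reference inhibitor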)). Details: P. falciparum 3D7 crude extract, LDH APAD/NBT absorbance; at 2 µM; hits give high values.
L-lactate dehydrogenase (Plasmodium falciparum (isolate CDC / Honduras)), sequence (Q27743 whole entry, looked up): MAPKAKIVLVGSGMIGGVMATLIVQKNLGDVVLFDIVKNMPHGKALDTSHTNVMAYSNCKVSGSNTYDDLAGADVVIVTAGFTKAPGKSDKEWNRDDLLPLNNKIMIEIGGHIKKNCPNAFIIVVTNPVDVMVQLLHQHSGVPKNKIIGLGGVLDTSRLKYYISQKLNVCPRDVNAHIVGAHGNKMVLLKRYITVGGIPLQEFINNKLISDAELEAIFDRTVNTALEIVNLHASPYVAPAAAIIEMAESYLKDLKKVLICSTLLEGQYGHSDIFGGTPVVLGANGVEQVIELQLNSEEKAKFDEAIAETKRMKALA
With `CC(C)c1ccc(CN(C)CCCCNC(=O)c2ccc(NC(=O)c3ccc(Cl)cc3)cc2)cc1` the inhibition was 0% (inactive). For `CC(C)n1c(C2CCN(CC3CCN(C(=O)/C=C/c4ccc(Cl)c(Cl)c4)CC3)CC2)nc2ccccc21`, the inhibition was 2% (inactive). For `Cn1nc(C(F)(F)F)c(-c2ccc(F)cc2)c1NC(=O)Nc1ccc(F)cc1F`, the inhibition was -2% (inactive). For `COc1cccc2sc(N3CCN(C(=O)c4ccc([N+](=O)[O-])o4)CC3)nc12`, the inhibition was 1% (inactive). With `COc1ccc2nccc(NC(=O)CNCc3ccc(-c4ccccc4)cc3)c2c1` the inhibition was -4% (inactive). `O=C(Nc1ccc(Cn2ncc(N3CCCNCC3)c(Cl)c2=O)cc1)Nc1cc(Cl)cc(Cl)c1` was tested, and the inhibition was 3% (inactive). `COc1cc(C(=O)Nc2nc3ccccc3[nH]2)ccc1OCC(=O)Nc1cccc(C(F)(F)F)c1` was tested, and the inhibition was -8% (inactive). For `O=C(NCC1CC1)C1CCN(C(c2ccccc2)c2ccc(Cl)c(Cl)c2)CC1` (stereo not drawn), the inhibition was -1% (inactive). With `CN1CCN(CCCN(Cc2cccc(-c3cccc(CNCCc4ccccc4)c3)c2)C(=O)Nc2ccccc2)CC1` the inhibition was 0% (inactive). In the case of `O=C(Nc1ccc(F)c(C(F)(F)F)c1)N[C@H]1CCN(CCCCCNC(=O)[C@@H]2C[C@H]2c2ccc(Cl)c(Cl)c2)C1`, the inhibition is reported as 7% (inactive). In the case of `CC(Cc1ccc(OCc2ccccc2)cc1)Nc1nc2ccccc2c(=O)[nH]1` (stereo not drawn), the inhibition is reported as -1% (inactive). In the case of `CCCCCCP(=O)(COc1ccc(CCN(CC(O)COc2cccc3[nH]c(C(N)=O)cc23)CC(O)COc2cccc3[nH]c(C(N)=O)cc23)cc1)OCCCC` (stereo not drawn), the inhibition is reported as 3% (inactive). For `Cc1cc(N[C@@H](CC(C)C)C(=O)NCCOc2ccccc2)nc(Nc2ccccc2)n1`, the inhibition was -2% (inactive).

Source: PubChem BioAssay
